# According to PubChem BioAssay:
# Values without a mark were called inactive. The source made the active and inactive calls.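 Rule for the calls, unless noted: active = mean inhibition above 46.68%, the untreated control wells mean plus 3 SD; inactive = the rest.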
# Assays:
# [1] = target: Nuclear receptor coactivator 3 (Homo sapiens) (UniProt Q9Y6Q9); test: NCOA3 GAL4-fusion reporter inhibition – cell-based, luminescence, quadruplicate, confirmation (AID 588792;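 active = mean inhibition over 43.08%, the solvent-only control mean plus 3 SD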;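 note: 0% = DMSO treated cells and 100% = gossypol at 36 µM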); conditions: HEK293 GAL4-SRC3 luciferase reporter, at 3.6 µM, active compounds read high
# Nuclear receptor coactivator 3 (Homo sapiens), sequence (Q9Y6Q9 whole entry, looked up, the tested form may be a part): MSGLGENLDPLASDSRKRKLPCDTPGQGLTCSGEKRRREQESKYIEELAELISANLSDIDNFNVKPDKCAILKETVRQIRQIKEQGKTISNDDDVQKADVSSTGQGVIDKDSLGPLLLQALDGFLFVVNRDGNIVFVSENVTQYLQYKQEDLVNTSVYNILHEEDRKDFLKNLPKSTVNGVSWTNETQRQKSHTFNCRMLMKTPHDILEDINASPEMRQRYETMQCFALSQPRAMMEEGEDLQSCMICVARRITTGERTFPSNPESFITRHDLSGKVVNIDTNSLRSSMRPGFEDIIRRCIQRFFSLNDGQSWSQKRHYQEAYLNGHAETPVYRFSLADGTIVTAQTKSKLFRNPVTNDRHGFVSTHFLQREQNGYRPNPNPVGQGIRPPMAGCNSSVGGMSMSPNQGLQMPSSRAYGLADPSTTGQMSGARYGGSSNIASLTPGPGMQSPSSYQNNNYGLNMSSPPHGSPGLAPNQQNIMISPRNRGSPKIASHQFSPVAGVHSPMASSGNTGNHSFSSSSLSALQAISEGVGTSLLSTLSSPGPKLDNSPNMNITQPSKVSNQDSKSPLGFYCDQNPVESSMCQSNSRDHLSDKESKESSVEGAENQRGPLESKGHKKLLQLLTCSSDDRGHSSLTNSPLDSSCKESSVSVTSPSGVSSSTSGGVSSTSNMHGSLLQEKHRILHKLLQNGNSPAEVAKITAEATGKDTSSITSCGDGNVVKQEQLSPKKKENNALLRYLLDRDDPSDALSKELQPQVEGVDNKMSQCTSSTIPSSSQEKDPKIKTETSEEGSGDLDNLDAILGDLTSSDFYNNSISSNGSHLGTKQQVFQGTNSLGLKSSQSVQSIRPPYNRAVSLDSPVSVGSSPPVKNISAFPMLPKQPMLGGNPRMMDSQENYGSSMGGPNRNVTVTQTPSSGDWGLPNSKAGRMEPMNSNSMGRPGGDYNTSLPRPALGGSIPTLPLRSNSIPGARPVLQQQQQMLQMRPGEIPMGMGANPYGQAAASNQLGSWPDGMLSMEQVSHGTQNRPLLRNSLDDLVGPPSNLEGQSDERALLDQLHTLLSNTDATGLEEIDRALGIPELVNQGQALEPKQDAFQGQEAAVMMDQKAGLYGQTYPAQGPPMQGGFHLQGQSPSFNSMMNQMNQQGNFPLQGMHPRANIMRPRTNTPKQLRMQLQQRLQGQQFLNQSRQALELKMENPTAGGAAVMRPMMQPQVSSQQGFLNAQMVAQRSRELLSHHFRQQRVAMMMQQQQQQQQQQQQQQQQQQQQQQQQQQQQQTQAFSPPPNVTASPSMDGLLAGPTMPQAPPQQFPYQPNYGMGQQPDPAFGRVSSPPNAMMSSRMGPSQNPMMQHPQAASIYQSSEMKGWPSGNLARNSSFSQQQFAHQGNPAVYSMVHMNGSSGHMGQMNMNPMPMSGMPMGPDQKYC
# [2] = test system: transactivating tegument protein VP16 (Human herpesvirus 1), Gal4-VP16 luciferase reporter; test: repression of VP16-driven luciferase reporter – cell-based, luminescence, high throughput, counter-screen for SRC3 inhibitor project (AID 588794; in the data active = inhibition above about 30%); conditions: mammalian cells, at 3.6 µM, active compounds read high
# [3] = target: Nuclear receptor coactivator 1 (Homo sapiens) (UniProt Q15788); test: NCOA1 GAL4-fusion reporter inhibition – cell-based, luminescence, quadruplicate, confirmation (AID 588820); conditions: HEK293 GAL4-SRC1 luciferase reporter, at 3.6 µM, active compounds read high;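 note: 0% = DMSO wells and 100% = gossypol 36 µM treated wells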
# Nuclear receptor coactivator 1 (Homo sapiens), sequence (Q15788 whole entry, looked up, the tested form may be a part): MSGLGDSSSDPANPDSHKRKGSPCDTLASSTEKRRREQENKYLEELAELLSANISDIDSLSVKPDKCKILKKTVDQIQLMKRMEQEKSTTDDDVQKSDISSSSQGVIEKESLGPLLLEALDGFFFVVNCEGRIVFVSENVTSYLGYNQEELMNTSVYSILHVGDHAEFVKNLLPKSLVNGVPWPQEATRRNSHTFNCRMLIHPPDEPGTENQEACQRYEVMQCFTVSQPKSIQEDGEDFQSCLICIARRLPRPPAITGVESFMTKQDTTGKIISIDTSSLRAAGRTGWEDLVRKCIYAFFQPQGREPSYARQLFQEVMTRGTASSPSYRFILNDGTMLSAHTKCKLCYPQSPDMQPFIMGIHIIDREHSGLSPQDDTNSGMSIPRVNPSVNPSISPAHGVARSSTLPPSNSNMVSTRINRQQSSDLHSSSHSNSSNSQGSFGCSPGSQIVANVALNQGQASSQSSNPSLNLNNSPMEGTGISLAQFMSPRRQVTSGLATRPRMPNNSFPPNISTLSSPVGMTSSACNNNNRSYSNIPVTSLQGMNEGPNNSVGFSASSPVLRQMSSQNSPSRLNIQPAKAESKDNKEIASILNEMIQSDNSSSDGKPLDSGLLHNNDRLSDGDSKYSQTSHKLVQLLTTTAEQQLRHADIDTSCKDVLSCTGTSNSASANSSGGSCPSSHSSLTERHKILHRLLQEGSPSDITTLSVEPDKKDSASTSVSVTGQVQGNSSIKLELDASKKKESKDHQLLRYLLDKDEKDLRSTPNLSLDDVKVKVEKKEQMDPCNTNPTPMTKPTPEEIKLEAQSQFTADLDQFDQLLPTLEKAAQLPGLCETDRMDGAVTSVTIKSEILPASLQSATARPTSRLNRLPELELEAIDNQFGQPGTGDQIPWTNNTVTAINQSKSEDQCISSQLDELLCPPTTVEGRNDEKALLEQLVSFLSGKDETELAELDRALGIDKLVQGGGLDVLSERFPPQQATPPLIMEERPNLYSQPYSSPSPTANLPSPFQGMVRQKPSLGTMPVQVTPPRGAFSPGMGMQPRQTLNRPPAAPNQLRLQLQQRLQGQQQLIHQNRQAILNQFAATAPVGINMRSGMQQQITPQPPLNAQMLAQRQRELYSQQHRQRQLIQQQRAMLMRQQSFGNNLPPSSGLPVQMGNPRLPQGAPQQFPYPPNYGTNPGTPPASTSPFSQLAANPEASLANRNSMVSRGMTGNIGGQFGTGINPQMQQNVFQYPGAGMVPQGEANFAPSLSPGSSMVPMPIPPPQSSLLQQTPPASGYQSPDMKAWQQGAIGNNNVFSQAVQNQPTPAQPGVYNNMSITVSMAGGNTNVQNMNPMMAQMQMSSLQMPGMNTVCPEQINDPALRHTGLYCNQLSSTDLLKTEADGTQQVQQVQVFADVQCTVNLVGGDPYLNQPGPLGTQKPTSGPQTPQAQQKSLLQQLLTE
# [4] = repression of VP16-driven luciferase reporter – cell-based, luminescence, high throughput, counter-screen for SRC1 inhibitor project (AID 588824; in the data active = inhibition above about 25%); conditions: cell-based VP16 transactivation luciferase luminescence; at 3.6 µM; active compounds read high
# [5] = StAR promoter reporter inhibitors, counter-screen for LRH-1 inverse agonist project, cell-based, luminescence, high throughput (AID 651611; in the data active = inhibition above about 28%); conditions: StAR promoter luciferase reporter counterscreen, at 3.6 µM, active compounds read high
# [6] = target: Nuclear receptor subfamily 5 group A member 2 (Homo sapiens) (UniProt O00482); test: NR5A2 activity suppression in reporter cells – cell-based, luminescence, confirmation (AID 651613; in the data active = inhibition above about 42%;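 note: HEK293T cells co-transfected with LRH-1 and StAR promoter luciferase reporter; 0% = vehicle wells and 100% = parental cells lacking receptor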); conditions: cell-based LRH-1 luciferase reporter, inverse agonism; at 3.6 µM; active compounds read high
# Nuclear receptor subfamily 5 group A member 2 (Homo sapiens), sequence (O00482 whole entry, looked up): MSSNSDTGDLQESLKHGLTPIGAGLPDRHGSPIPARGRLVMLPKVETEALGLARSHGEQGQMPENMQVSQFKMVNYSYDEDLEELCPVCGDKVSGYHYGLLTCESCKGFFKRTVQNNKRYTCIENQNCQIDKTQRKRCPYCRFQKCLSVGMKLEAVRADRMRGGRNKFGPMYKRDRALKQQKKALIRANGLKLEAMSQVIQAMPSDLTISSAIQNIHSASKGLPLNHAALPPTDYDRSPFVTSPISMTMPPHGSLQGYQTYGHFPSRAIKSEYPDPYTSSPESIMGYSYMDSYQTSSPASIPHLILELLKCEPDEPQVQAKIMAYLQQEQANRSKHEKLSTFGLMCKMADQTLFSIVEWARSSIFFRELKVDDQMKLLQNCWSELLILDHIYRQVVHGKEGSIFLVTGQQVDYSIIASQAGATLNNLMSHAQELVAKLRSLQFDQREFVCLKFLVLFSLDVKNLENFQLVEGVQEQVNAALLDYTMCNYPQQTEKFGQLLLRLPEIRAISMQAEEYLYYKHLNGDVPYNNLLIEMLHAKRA
# [7] = target: Steroidogenic factor 1 (Homo sapiens) (UniProt Q13285); test: inverse agonism at SF1 nuclear receptor – cell-based, luminescence, high throughput, counter-screen for LRH-1 inverse agonist project (AID 651614; in the data active = inhibition above about 44%;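 note: cells cotransfected with StAR promoter reporter and SF1 expression vector; 0% = vehicle on cells with receptor and 100% = vehicle on cells lacking receptor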); conditions: cell-based SF1 luciferase reporter, at 3.6 µM, active compounds read high
# Steroidogenic factor 1 (Homo sapiens), sequence (Q13285 whole entry, looked up, the tested form may be a part): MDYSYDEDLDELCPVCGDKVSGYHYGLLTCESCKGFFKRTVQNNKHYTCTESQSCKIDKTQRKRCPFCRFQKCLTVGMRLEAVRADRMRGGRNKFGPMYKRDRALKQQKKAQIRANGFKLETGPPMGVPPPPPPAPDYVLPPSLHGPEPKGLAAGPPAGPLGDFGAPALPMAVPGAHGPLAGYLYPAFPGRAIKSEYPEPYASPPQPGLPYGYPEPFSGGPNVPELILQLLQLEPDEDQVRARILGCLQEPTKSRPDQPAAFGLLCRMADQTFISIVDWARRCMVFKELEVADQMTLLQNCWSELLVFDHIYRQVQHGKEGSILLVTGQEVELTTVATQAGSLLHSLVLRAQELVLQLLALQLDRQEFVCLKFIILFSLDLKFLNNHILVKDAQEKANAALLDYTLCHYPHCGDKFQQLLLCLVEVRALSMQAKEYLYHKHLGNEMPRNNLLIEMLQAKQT
# [8] = compounds suppressing VP16-driven luciferase signal – cell-based, luminescence, high throughput, counter-screen for LRH-1 inverse agonist project (AID 651615; in the data active = inhibition above about 33%); conditions: Gal4-VP16 luciferase reporter cells, at 3.6 µM, active compounds read high
Compound,inhibition [1],inhibition [2],inhibition [3],inhibition [4],inhibition [5],inhibition [6],inhibition [7],inhibition [8]
CN(C(=O)OC(C)(C)C)c1ccc(-c2nc3ccccc3s2)cc1,87.1% (active),84.5% (active),78.8% (active),76.6% (active),75.6% (active),80.9% (active),77.3% (active),78.5% (active)
c1ccc(-c2nn(-c3ccccc3)[n+](-c3ccccc3)n2)cc1,20.3%,14.7%,-0.24%,15.6%,23.8%,43.8% (active),46% (active),48.5% (active)
CCN(CC)c1ccc(/C=C/c2cccc[n+]2C)c(OC)c1,48.1% (active),75% (active),52.2% (active),77.1% (active),73.3% (active),106% (active),91.8% (active),85.7% (active)
O=C(/C=C/c1cccs1)NC(=S)NNC(=O)c1ccccc1O,76% (active),77.6% (active),57% (active),78.7% (active),76.8% (active),106% (active),91.8% (active),86% (active)
COc1ccc(C)cc1NC(=O)c1nnn(Cc2cccc(C(F)(F)F)c2)c1N,10.7%,41.8% (active),27.5%,53.3% (active),39.6% (active),56.2% (active),57.3% (active),60.3% (active)
CCCCCCCCCCn1ccc(=N)cc1,70.1% (active),81.1% (active),51.3% (active),80.4% (active),69.4% (active),102% (active),90.2% (active),83.7% (active)
CC(=O)c1c(C)[nH]c(C(=O)OCC(=O)Nc2cccc(S(=O)(=O)N3CCCC3)c2)c1C,20.7%,43.6% (active),5.87%,38.3% (active),26.2%,49.3% (active),48.9% (active),51.7% (active)
Cc1cc(/C=N/n2cnnc2)c(C)n1-c1ccc(OCc2ccc(Cl)cc2Cl)cc1,19.7%,43.4% (active),8.2%,37.6% (active),36.5% (active),67% (active),68.7% (active),62.3% (active)
CC1(C)CC(N2CCN(Cc3ccccc3)CC2)=CC(=[N+]2CCCCC2)C1,30.2%,50.7% (active),-6.45%,40.7% (active),59.8% (active),88.3% (active),86.3% (active),74% (active)
Cc1ccc(/C=C/c2ccc(N(C)C)cc2)[n+](C)c1,36.3%,56% (active),11.4%,50.1% (active),41.5% (active),78.5% (active),73% (active),67.4% (active)
Cc1cc(/C=c2/sc3nc4ccccc4n3c2=O)c(C)n1-c1ccccn1,89.7% (active),87.8% (active),82.9% (active),81.6% (active),86.4% (active),84.2% (active),87.4% (active),78.8% (active)
CCCCCCn1c2c(c(=N)c3c1CCC3)CCC2,61.3% (active),76.9% (active),55.4% (active),76.4% (active),68.7% (active),110% (active),91.7% (active),93.6% (active)
CCN(CC)CCn1c2ccccc2c2cnc(N)c(C#N)c21,5.22%,35.2% (active),30.1%,50.6% (active),35.7% (active),65.8% (active),57.4% (active),74.8% (active)
CC(NC(=O)Nc1nnc(C(F)(F)F)s1)(C(F)(F)F)C(F)(F)F,52.9% (active),72% (active),37.6%,79.1% (active),74.9% (active),99.7% (active),89.4% (active),93% (active)
Cc1cc(C)cc(NS(=O)(=O)c2ccc3c(c2)c(=O)n(C)c(=O)n3C)c1,55.2% (active),36.5% (active),57.1% (active),38% (active),36.2% (active),54.4% (active),41.3%,56.9% (active)
C=CS(=O)(=O)N(Cc1ccc(Cl)c(Cl)c1)C[C@@H](O)CO,42.6%,19.1%,8.46%,13.3%,55.4% (active),50.4% (active),58% (active),28.3%
Cc1ccc(S(=O)(=O)Nc2ccccc2C(=O)Nc2nc(-c3ccc(F)cc3)cs2)cc1,20.7%,27.8%,20.1%,37% (active),42.1% (active),82.7% (active),80.3% (active),72.4% (active)
